Laboratory results: the supplement of paper PMC13380429

What was measured:
[1] = system: Vero E6 infected with SARS-CoV-2; assay: morphology score (similarity to uninfected cells); higher = more like uninfected cells; settings: 24 h
[2] = system: Vero E6 infected with SARS-CoV-2; assay: SARS-CoV-2 infection rate relative to infected DMSO; higher = more infection, active = 60 or less; settings: 24 h

Clc1ccccc1C(c1ccccc1)(c1ccccc1)n1cccn1 (10 µM)
morphology score [1]: 0.0967 | SARS-CoV-2 infection rate [2]: 100% (inactive)

CCOc1ccc(Cc2cc([C@@H]3O[C@H](SC)[C@@H](O)[C@H](O)[C@H]3O)ccc2Cl)cc1 [sotagliflozin] (10 µM)
morphology score [1]: -0.0387 | SARS-CoV-2 infection rate [2]: 114% (inactive)

CCCCC#Cc1nc(NC)c2ncn([C@@H]3O[C@H](CO)[C@@H](O)[C@H]3O)c2n1 (10 µM)
morphology score [1]: 0.143 | SARS-CoV-2 infection rate [2]: 96% (inactive)

CC(C)C[C@H](NC(=O)[C@H](Cc1ccccc1)NC(=O)c1cnccn1)B(O)O [bortezomib] (10 µM)
morphology score [1]: -0.0961 | SARS-CoV-2 infection rate [2]: 96.5% (inactive)

COc1ccc2c3c1O[C@H]1C[C@@H](O)C=C[C@@]31CCN(C)C2 [galantamine] (10 µM)
morphology score [1]: 0.113 | SARS-CoV-2 infection rate [2]: 102% (inactive)

O=C(O)C(F)(F)C(F)(F)C(F)(F)C(F)(F)C(F)(F)C(F)(F)C(F)(F)F [ammonium-perfluorocaprylate] (10 µM)
morphology score [1]: -0.0312 | SARS-CoV-2 infection rate [2]: 112% (inactive)

Cc1ccc(S(=O)(=O)NC(=O)NN2CC3CCCC3C2)cc1 (stereo not given) [gliclazide] (10 µM)
morphology score [1]: 0.0635 | SARS-CoV-2 infection rate [2]: 106% (inactive)

O=C(CBr)N1CC([N+](=O)[O-])([N+](=O)[O-])C1 (10 µM)
morphology score [1]: 0.0284 | SARS-CoV-2 infection rate [2]: 116% (inactive)

O=C(O)c1cnn(-c2nc3cc(OC(F)(F)F)c(Cl)cc3[nH]2)c1 (10 µM)
morphology score [1]: 0.316 | SARS-CoV-2 infection rate [2]: 88.5% (inactive)

COc1ccc2nc3cc(Cl)ccc3c(Nc3cc(CN4CCCC4)c(O)c(CN4CCCC4)c3)c2n1 [pyronaridine] (0.833333 µM)
morphology score [1]: 0.282 | SARS-CoV-2 infection rate [2]: 100% (inactive)
